# The sample as a whole holds a higher share of the strongest signals than the screen did.
# What was measured:
# Assay in all cases: glycan array binding signal (z-score within array); higher = stronger binding
# Details in all cases: glycan notation: IUPAC condensed, linker removed
# [1] = molecular target: Gal(b1-4)GlcNAc
# Method in brief: (§1)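 The binding signal is a Z-score computed within each array. Data were drawn from 3228 arrays in the Consortium for Functional Glycomics database, restricted to those with a known protein sequence. Scores were averaged over arrays of the same protein sequence at different concentrations or buffers, and over linkers, and negative values can be taken as non-binding.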
# [2] = molecular target: Gal(b1-4)GlcNAc(b1-2)Man(a1-3)[GlcNAc(b1-4)][Gal(b1-4)GlcNAc(b1-2)Man(a1-6)]Man(b1-4)GlcNAc(b1-4)GlcNAc
# Method in brief: as §1
# [3] = molecular target: Gal(b1-4)GlcNAc(b1-3)Gal(b1-3)GalNAc
# Method in brief: as §1
# [4] = molecular target: Gal3S(b1-4)Glc6S
# Method in brief: as §1
# [5] = molecular target: Gal6S(b1-4)Glc
# Method in brief: as §1
# [6] = molecular target: GlcNAc(b1-3)Gal(b1-4)Glc
# Method in brief: as §1
# [7] = molecular target: GlcNAc(b1-3)Gal(b1-4)GlcNAc(b1-3)Gal(b1-4)GlcNAc(b1-2)[GlcNAc(b1-3)Gal(b1-4)GlcNAc(b1-3)Gal(b1-4)GlcNAc(b1-6)]Man(a1-6)[GlcNAc(b1-3)Gal(b1-4)GlcNAc(b1-3)Gal(b1-4)GlcNAc(b1-2)Man(a1-3)]Man(b1-4)GlcNAc(b1-4)[Fuc(a1-6)]GlcNAc
# Method in brief: as §1
# [8] = molecular target: GlcNAc(b1-3)Gal(b1-4)GlcNAc(b1-3)Gal(b1-4)GlcNAc(b1-3)Gal(b1-4)GlcNAc(b1-2)[GlcNAc(b1-3)Gal(b1-4)GlcNAc(b1-3)Gal(b1-4)GlcNAc(b1-3)Gal(b1-4)GlcNAc(b1-6)]Man(a1-6)[GlcNAc(b1-3)Gal(b1-4)GlcNAc(b1-3)Gal(b1-4)GlcNAc(b1-3)Gal(b1-4)GlcNAc(b1-2)Man(a1-3)]Man(b1-4)GlcNAc(b1-4)[Fuc(a1-6)]GlcNAc
# Method in brief: as §1
# [9] = molecular target: GlcNAc(b1-3)Gal(b1-4)GlcNAc(b1-3)Gal(b1-4)GlcNAc(b1-3)Gal(b1-4)GlcNAc(b1-3)Gal(b1-4)GlcNAc(b1-2)[GlcNAc(b1-3)Gal(b1-4)GlcNAc(b1-3)Gal(b1-4)GlcNAc(b1-3)Gal(b1-4)GlcNAc(b1-3)Gal(b1-4)GlcNAc(b1-6)]Man(a1-6)[GlcNAc(b1-3)Gal(b1-4)GlcNAc(b1-3)Gal(b1-4)GlcNAc(b1-3)Gal(b1-4)GlcNAc(b1-3)Gal(b1-4)GlcNAc(b1-2)Man(a1-3)]Man(b1-4)GlcNAc(b1-4)[Fuc(a1-6)]GlcNAc
# Method in brief: as §1
# [10] = molecular target: GlcNAc(b1-3)GalNAc
# Method in brief: as §1
# [11] = molecular target: GlcNAc(b1-3)[GlcNAc(b1-6)]Gal(b1-4)GlcNAc
# Method in brief: as §1
# [12] = molecular target: Man(a1-2)Man(a1-3)[Man(a1-2)Man(a1-6)]Man
# Method in brief: as §1
# [13] = molecular target: Man(a1-3)[Man(a1-6)]Man(b1-4)GlcNAc(b1-4)[Fuc(a1-6)]GlcNAc
# Method in brief: as §1
# [14] = molecular target: Neu5Ac(a2-3)Gal(b1-3)GlcNAc(b1-2)Man(a1-3)[GlcNAc(b1-4)][Neu5Ac(a2-3)Gal(b1-3)GlcNAc(b1-2)Man(a1-6)]Man(b1-4)GlcNAc(b1-4)GlcNAc
# Method in brief: as §1
# [15] = molecular target: Neu5Ac(a2-3)Gal(b1-4)GlcNAc
# Method in brief: as §1
# [16] = molecular target: Neu5Ac(a2-3)Gal(b1-4)GlcNAc(b1-2)Man(a1-3)[Neu5Ac(a2-6)Gal(b1-4)GlcNAc(b1-2)Man(a1-6)]Man(b1-4)GlcNAc(b1-4)GlcNAc
# Method in brief: as §1
# [17] = molecular target: Neu5Ac(a2-3)Gal(b1-4)GlcNAc(b1-2)[Neu5Ac(a2-3)Gal(b1-4)GlcNAc(b1-4)]Man(a1-3)[GlcNAc(b1-4)][Neu5Ac(a2-3)Gal(b1-4)GlcNAc(b1-2)[Neu5Ac(a2-3)Gal(b1-4)GlcNAc(b1-6)]Man(a1-6)]Man(b1-4)GlcNAc(b1-4)GlcNAc
# Method in brief: as §1
# [18] = molecular target: Neu5Ac(a2-3)[GalNAc(b1-4)]Gal(b1-4)GlcNAc(b1-3)GalNAc
# Method in brief: as §1
# [19] = molecular target: Neu5Ac(a2-6)Gal(b1-4)GlcNAc(b1-3)Gal(b1-4)GlcNAc(b1-2)Man(a1-3)[Neu5Ac(a2-6)Gal(b1-4)GlcNAc(b1-3)Gal(b1-4)GlcNAc(b1-2)Man(a1-6)]GalNAc
# Method in brief: as §1
# [20] = molecular target: Neu5Ac(a2-6)Gal(b1-4)GlcNAc(b1-3)Gal(b1-4)GlcNAc(b1-3)Gal(b1-4)GlcNAc
# Method in brief: as §1
# [21] = molecular target: Neu5Ac(a2-6)Gal(b1-4)GlcNAc(b1-3)Gal(b1-4)GlcNAc(b1-3)Gal(b1-4)GlcNAc(b1-2)Man(a1-3)[Neu5Ac(a2-6)Gal(b1-4)GlcNAc(b1-3)Gal(b1-4)GlcNAc(b1-3)Gal(b1-4)GlcNAc(b1-2)Man(a1-6)]GalNAc
# Method in brief: as §1
# [22] = molecular target: Neu5Ac(a2-6)Gal(b1-4)GlcNAc(b1-3)Gal(b1-4)[Fuc(a1-3)]GlcNAc(b1-3)Gal(b1-4)[Fuc(a1-3)]GlcNAc
# Method in brief: as §1
# [23] = molecular target: Neu5Ac(a2-6)Gal(b1-4)GlcNAc(b1-6)[Gal(b1-3)GlcNAc(b1-3)]Gal(b1-4)Glc
# Method in brief: as §1
# [24] = molecular target: Neu5Ac(a2-6)GlcNAc(b1-4)GlcNAc(b1-4)GlcNAc
# Method in brief: as §1
# [25] = molecular target: Neu5Ac(a2-8)Neu5Ac(a2-3)Gal(b1-3)GalNAc(b1-4)[Neu5Ac(a2-8)Neu5Ac(a2-3)]Gal(b1-4)Glc
# Method in brief: as §1
# [26] = molecular target: Neu5Ac9Ac(a2-6)Gal(b1-4)GlcNAc
# Method in brief: as §1
binder,measurement,setting,value
Epa8 (Candida glabrata) (protein) MGSSHHHHHHSSGLVPRGSHMASSRALSDYPLGCSPLLGTKLTPGLSMELYEYPLDNHGIGPHCWDPAYLNPEYPRTGFESHKLIGTAQNVMSLNFEHRTQDCHVEFSNLPASFNFPDQITLTNFTMLLYGYFKPKESGRYRFHMEADDLLLMNLGAGNAFDCCAHEATRNNLGDYIAYDIWAGTRKDVEVFLEKEVFYPLRLFFNNRDGRAALDFSYYLNGATEPGTDIPELLFSLPDGESCPAYI,glycan array binding signal (z-score),[1],-0.292
same,glycan array binding signal (z-score),[2],-1.47
same,glycan array binding signal (z-score),[3],-1.06
same,glycan array binding signal (z-score),[4],0.684
same,glycan array binding signal (z-score),[5],0.199
same,glycan array binding signal (z-score),[6],-0.331
same,glycan array binding signal (z-score),[7],3.86
same,glycan array binding signal (z-score),[8],3
same,glycan array binding signal (z-score),[9],2.23
same,glycan array binding signal (z-score),[10],-0.661
same,glycan array binding signal (z-score),[11],0.492
same,glycan array binding signal (z-score),[12],-0.246
same,glycan array binding signal (z-score),[13],2.33
same,glycan array binding signal (z-score),[14],1.49
same,glycan array binding signal (z-score),[15],-0.315
same,glycan array binding signal (z-score),[16],0.195
same,glycan array binding signal (z-score),[17],-0.346
same,glycan array binding signal (z-score),[18],0.105
same,glycan array binding signal (z-score),[19],2.31
same,glycan array binding signal (z-score),[20],-0.084
same,glycan array binding signal (z-score),[21],3.31
same,glycan array binding signal (z-score),[22],-0.491
same,glycan array binding signal (z-score),[23],-0.638
same,glycan array binding signal (z-score),[24],-0.271
same,glycan array binding signal (z-score),[25],0.256
same,glycan array binding signal (z-score),[26],-0.4

# — the supplement of paper PMC8728848
